# From PubChem BioAssay
# Shiga toxin inh = A qHTS for Small Molecule Inhibitors of Shiga Toxin | Vero cells, Shiga toxin protein synthesis inhibition reporter | inhibition, % at 38.7 µM | 290,000 compounds, 9.2% hits; in the data active = inhibition mostly above about 28%, no sharp cut-off; inactive = mostly below about 43%; note: 0% is about no effect
# Pf growth 96h = Primary qHTS for delayed death inhibitors of the malarial parasite plastid, 96 hour incubation | P. falciparum luciferase reporter growth, 96 h | Potency, µM (doses to about 28.7 µM), for the others: at the top dose activity change, negative = inhibition, hits mostly inhibitors | 320,000 compounds, 6.9% hits; note: potency is the fitted concentration of half-maximal effect; % is set by controls: 0 for no effect and ±100 for the full control effect
#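 Infected RBCs, 2% Hct / 0.05% parasitemia final; luciferase-reporter P. falciparum; cpd 96 h, 37 C, 5% CO2; luciferase detection reagent; luminescence.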
# CHX counter = Cycloheximide Counterscreen for Small Molecule Inhibitors of Shiga Toxin. cell reporter, cycloheximide protein synthesis inhibition counterscreen. max response, %. 300,000 compounds, 12% hits. AID 2314, 2010; in the data active = max response mostly above about 13%, no sharp cut-off; inactive = mostly below about 14%; note: read at 38.3 µM for the half of the compounds with a filed dose; 0% is about no effect
# Pf growth 48h = Primary qHTS for delayed death inhibitors of the malarial parasite plastid, 48 hour incubation | P. falciparum luciferase growth in erythrocytes, 48 h | Potency, µM (doses to about 28.7 µM), inactives show at the top dose activity change, negative = inhibition, usual class: inhibitors | 310,000 compounds, 5.9% hits | AID 504832, 2011; note: potency is the fitted concentration of half-maximal effect; % is set by controls: 0 for no effect and ±100 for the full control effect
#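 Erythrocytes infected with P. falciparum carrying an integrated firefly luciferase reporter (2% hematocrit, 0.1% parasitemia final) were exposed to compounds in RPMI 1640 with 0.5% Albumax at 37 C, 5% CO2. Growth inhibition was scored as reduced luminescence.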
# * = called active by the depositor; ? = inconclusive; . = no result shown; ! = not active in a repeat; [ ] = remark or other dose. Compounds with a hit are over-represented: about 21% of the library has one in this group of screens. Unless noted, calls come from the whole dose curve; as a rule, active = well fitted inhibition curve with a large enough effect; inconclusive = small, poorly fitted or top-dose-only effect, or another doubt; inactive = no such curve, though single readings can be large or run the other way.
SMILES,Shiga toxin inh,Pf growth 96h,CHX counter,Pf growth 48h
O=C(O)CCC(=O)NNC(=O)c1cccs1,17,34%,18*,8%
CCn1c(SC(C)C(=O)NCC2CCCO2)nc2ccccc21 (stereo unspecified),.,10%,.,-3%
CN(Cc1c(F)cccc1Cl)C(=O)c1ccc2ccccc2n1,12,19%,4,3%
CCC(C)NC(=O)c1cccc(OCc2c(C)noc2C)c1 (stereo unspecified),1,5%,1,2%
CCOC(=O)c1sc(=S)n(C)c1NC(=O)c1ccccc1C,-8,-25%,-7,2%
CN(C)CCN(CC1CCCN(Cc2ccccc2F)C1)C(=O)c1ccc(Cl)cc1 (stereo unspecified),-2,13µM*,-1,?
O=C(O)CCC(=O)NNc1ncnc2ccccc12,73*,16%,46*,23%
COc1cc(Cl)ccc1NC(=O)COc1ccccc1C(=O)NN,-11,?,11,?
COCCn1c(SCC(=O)c2ccc3c(c2)OCCO3)nnc1-c1ccoc1C,105*,.,111*,?
CCc1c(C)[nH]c(C(=O)OCc2ccccc2)c1C,81*,18%,28*,37%
COc1ccc(OC)c(C2=Nn3c(nnc3-c3cccc(OC)c3OC)SC2)c1,-6,.,-5,.
O=C(CC1CCCCC1)NCCOc1ccccc1,50*,-9%,9.7*,27%
CC1(C)C(C=C(Cl)Cl)C1C(=O)Nc1ccc(S(=O)(=O)Nc2ncccn2)cc1 (stereo unspecified),3,?,-2,14%
CCOc1ccc(S(=O)(=O)N2CCCC(C(=O)N3CCN(c4ccccc4)CC3)C2)cc1 (stereo unspecified),-16,2%,-2,0%
Cc1ccc(S(=O)(=O)NCC(=O)OCc2ccccc2Br)cc1,-18,9.3µM*,-1,40%
CSc1ccc(CN(C)C(=O)c2cc3ccccc3o2)cc1,87*,64%,39*,35%
COCCCNc1nc2cc(OC)c(OC)cc2c2nc(-c3ccccc3)nn12,-6,-2%,6,0.29µM*
COc1ccc(NS(=O)(=O)c2ccc(NC(=S)NCC3CCCO3)cc2)cc1 (stereo unspecified),-3,19%,-2,40%
Cc1c(N(C)S(=O)(=O)c2cc(C(=O)NCC3CCCO3)ccc2Cl)c(=O)n(-c2ccccc2)n1C (stereo unspecified),.,10%,.,-22%
CN(C)C(=O)c1ccc(-c2cc(C(F)(F)F)nn2C)s1,53*,103%,39*,198%
COc1ccc(-c2csc(NC(=O)Cc3ccccc3F)n2)c(OC)c1,38,?,14*,?
CC(C)c1ccccc1NC(=S)NN(Cc1ccccc1)c1ccccc1,-24,12µM*,15,?
COc1ccc(S(=O)(=O)N2CCOCC2)cc1NC(=O)CN1CCCC1,18,43%,-2,33%
O=C(NC1(C(F)(F)F)Oc2ccc(Cl)cc2O1)N1CCC2(CC1)OCCO2 (stereo unspecified),-6,1.9µM*,-2,.
CC(C)c1ccc(S(=O)(=O)N2CCN(C(C)C(=O)Nc3ccccc3-c3ccccc3)CC2)cc1 (stereo unspecified),-8,5.2µM*,1,9.3µM*
SMILES,Shiga toxin inh,Pf growth 96h,CHX counter,Pf growth 48h
CCN1C(=O)C(=O)N(CC(=O)N2CCN(c3ccccc3)CC2)C1=O,.,16%,.,7%
COc1ccc(Cl)cc1NC(=O)CSc1nc(NS(=O)(=O)c2ccccc2)cc(=O)[nH]1,-2,8.3µM*,-1,0%
C(=C\CSc1nnnn1-c1ccccc1)/CSc1nnnn1-c1ccccc1,-7,?,-7,?
Cc1c(C(=O)NCCSCc2c(F)cccc2Cl)cnn1-c1ccc(Cl)cc1,-12,-3%,1,-3%
COc1ccc(/C=C/C(=O)Nc2cc(C)nn2-c2nc3ccccc3n2Cc2cccc([N+](=O)[O-])c2)cc1,18,9.3µM*,5,?
c1ccc(-c2cnn3nnnc3n2)cc1,16,5%,1,7%
O=C(NCCN1CCN(C(=O)c2ccc(F)cc2)CC1)C(=O)NCc1ccccc1,-7,31%,-6,2%
Nc1ccc(C(=O)n2c3ccccc3c3ccccc32)cc1,-15,2.3µM*,-6,-12%
O=C(NC1CCCCCC1)c1cc(S(=O)(=O)N2CCOCC2)ccc1N1CCCCC1,12,6.6µM*,-3,?
COc1cc(C=C2C(=O)NC(=O)NC2=O)ccc1O,-5,-8%,-3,46%
Cc1cc(NC(=O)c2ccco2)ncc1NC(=O)Cc1ccccc1,70,8.3µM*,19*,79%
Cc1cc(Br)cc2c1NC(=O)C2(O)CC(=O)c1ccco1 (stereo unspecified),14,62%[1.15 µM],-6,61%
COc1cccc(-c2ccc(SCC(=O)NC3CCCC3)nn2)c1,-1,?,-4,-6%
COc1ccc(C2Nc3ccccc3C(=O)N2Cc2ccccc2)cc1CN1CCOCC1 (stereo unspecified),-10,13µM*,-1,8.3µM*
Cc1ccc(OS(=O)(=O)c2ccccc2)c(/C=N/N=C2\NC(=O)C(C)S2)c1 (stereo unspecified),26,?,12*,?
CCCCC1(Cc2ccc([N+](=O)[O-])cc2)C(=O)N(c2ccccc2)N(c2ccccc2)C1=O,21,?,-2,4.1µM*
CS(=O)(=O)N1CCN(c2nc(-c3ccccc3)cs2)CC1,64,?,27*,20%
Cc1ccccc1NS(=O)(=O)c1cc2c3c(c1)C(C)C(=O)N3CCC2 (stereo unspecified),-2,?,7,-6%
COc1cc(N)c(Cc2nccc3cc(OC)c(OC)cc23)cc1OC,-5,6.6µM*,-5,?
O=C(NCC(c1cccs1)N1CCOCC1)c1ccccc1NS(=O)(=O)c1cccc([N+](=O)[O-])c1 (stereo unspecified),-5,?,-3,?
COc1ccc(OC)c(S(=O)(=O)Nc2c(C)cccc2C)c1,-9,-22%,-2,-14%
COCCN1Cc2cc(=O)n3c([nH]c4ccccc43)c2C1=N,39,?,22*,?
Cn1cc(NC(=O)c2cc(NC(=O)c3cc(NC=O)cn3C)cn2C)cc1C(=O)NCCC(=N)N,-3,?,-5,3.4µM*!
O=C(NC(NC(=S)Nc1ccccc1C(=O)O)C(Cl)(Cl)Cl)c1ccco1 (stereo unspecified),45*,-30%,31*,-3%
CC(=O)N1CCN(C(=O)c2ccc(S(=O)(=O)Nc3ccccc3F)cc2)CC1,.,-24%,.,1%
SMILES,Shiga toxin inh,Pf growth 96h,CHX counter,Pf growth 48h
CC/C(=N/Nc1ccccc1C)c1cnnc(SC)n1,-6,2.3µM*,1,4.1µM*
CC(=O)[C@H]1CC[C@H]2[C@@H]3CCC4=CC(=O)CC[C@]4(C)[C@H]3[C@H](O)C[C@]12C,6,-23%,1,8%
Cc1ccc(-c2nnc(Nc3ccc4c(c3)OCO4)c3ccccc23)cc1S(=O)(=O)NC(C)C,-8,?,-2,2.9µM*
Cc1onc(-c2ccccc2Cl)c1C(=O)N(C)Cc1ccccc1,-6,-15%,-2,-20%
CC(=O)c1c(C)[nH]c(C(=O)OCC(=O)N2CC(C)OC(C)C2)c1C (stereo unspecified),.,-6%,.,1%
CC(=O)n1cc([C@@H]2C=C(C(=O)O)O[C@H](OCc3ccc(CO)cc3)C2)c2ccccc21,-13,22%,6,16%
